The record followed here is PubChem BioAssay (Tox21).

Values without a mark were called inactive. Inconclusive results are not listed. The source made the active and inactive calls. Unless noted, the call rests on the fitted dose curve; in most records, active means well fitted curve in the direction sought with a large enough effect in the repeat runs; inconclusive means weak or mixed curves; inactive means no such curve, though single readings can be large; an effect the other way counts as inactive or inconclusive.

The nature of assay [1]: qHTS assay for small molecule agonists of the p53 signaling pathway (AID 651631; calls by dose curve; further: nearly all actives have a fitted effect of over 15% in size; further: potency means the concentration at half of the fitted maximal effect). The gist of the method:
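Fluorescence intensity from cleaved LiveBLAzer B/G substrate (2 h, room temperature) served as the signal. Beforehand, HCT-116 reporter cells bearing p53 response elements were treated 16 h at 37 °C with DMSO-dissolved compounds.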
(qHTS replaces the single test concentration by a dilution series.)

Assay [2] is described as follows: qHTS assay for small molecules that induce genotoxicity in human embryonic kidney cells expressing luciferase-tagged ATAD5 (AID 651632). Further: nearly all actives have a fitted effect of over 15% in size. The method in brief: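 Cells were seeded at 2,000 per well, dosed with compound, and incubated 16 hr at 37C in 5% CO2. Luciferase activity was then quantified after a 30 min room-temperature incubation with Amplite.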
The nature of assay [3]: qHTS assay for small molecule agonists of the p53 signaling pathway - cell viability (AID 651633; calls by dose curve;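 further: p53RE-bla HCT reporter cells with a stable beta-lactamase p53 reporter; series mostly up to about 83 µM; nearly all actives have a fitted effect of over 30% in size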). The method in brief:
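Viability counter-read: CellTiter-Glo luminescence (30 min, room temperature) in the same p53RE-bla plates. These plates had been exposed to compounds for 16 h at 37 C.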

Assay [4] can be described thus: qHTS assay for small molecules that induce genotoxicity in human embryonic kidney cells expressing luciferase-tagged ATAD5 - cell viability (AID 651634; calls by dose curve; further: nearly all actives have a fitted effect of over 25% in size). The gist of the method: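 Cells (HEK293T, luciferase-tagged ATAD5) are seeded at 2,000 per well, dosed with compound or DMSO vehicle, and incubated 15.5 hr at 37C and 5% CO2. CellTiter-Fluor is added for 30 min before fluorescence is measured.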

Assay [5] can be described thus: qHTS assay for small molecule disruptors of the mitochondrial membrane potential - cell viability (AID 720634; calls by dose curve;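 further: human HepG2 liver cancer cells; series mostly up to about 83 µM; nearly all actives have a fitted effect of over 20% in size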). The gist of the method:
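Cytotoxicity was measured by ATP quantitation in HepG2 wells that had first been treated with compound for 1 hr and stained with m-MPI dye; CellTiter-Glo incubation was 30 min at room temperature.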

Assay [6] in a line: qHTS assay for small molecule disruptors of the mitochondrial membrane potential (AID 720635). Further: potency means the concentration at half of the fitted maximal effect. The method in brief: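 Mitochondrial membrane potential tracked with Mito-MPS dye, red aggregates (ex 540/em 590 nm) against green monomers (ex 490/em 535 nm). Compound treatment 1 hr at 37C, dye 30 min in HepG2.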
A short description of assay [7]: qHTS assay to test for compound auto fluorescence at 590 nm (red) in HepG2 cells (AID 720674). The method in brief:
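Red autofluorescence (Ex/Em 540/590 nm, Rose Bengal sodium equivalents) was measured in HepG2 cells, 2,000 per well in MEM plus 10% FBS, plated overnight at 37 C. Readings were taken 1 hr after adding 23 nL compound or DMSO, at 37 C and 5% CO2.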

Assay [8] can be described thus: qHTS assay to test for compound auto fluorescence at 535 nm (green) in HepG2 cells (AID 720675).
The nature of assay [9]: qHTS assay to test for compound auto fluorescence at 460 nm (blue) in HEK293 cells (AID 720678). The gist of the method: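 HEK293 cells (2,000 per well, medium with 10% dialyzed FBS) attached for 4-5 hr at 37C, then received compound and stood overnight at 37C, 5% CO2. Blue fluorescence was read at Ex/Em 405/460 nm and expressed relative to triamterene.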
Assay [10] in a line: qHTS assay to test for compound auto fluorescence at 590 nm (red) in HEK293 cells (AID 720679). The method in brief:
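HEK293 cells (2,000/well, medium with 10% dialyzed FBS) attached for 4-5 hr at 37C, received 23 nL compound and were incubated overnight at 37C, 5% CO2. Red fluorescence was then read at 540/590nm Ex/Em, referenced to Rose Bengal sodium.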
On the % scale 0 is the no-effect control and ±100 the full control effect.

For `CC(C)Oc1ccccc1O`, the Potency entry in assay [1], in assay [2], in assay [3], in assay [4], in assay [5] and in assay [6] was “inactive” throughout. Moreover, the Potency result in assay [9] is “inactive”. The call in assay [7], in assay [8] and in assay [10] was inactive.

In the case of `O=C(O)c1c2ccccc2cc2ccccc12`, the Potency entry in assay [1], in assay [2], in [3], in assay [4], in assay [5] and in [6] was “inactive” throughout. In assay [9], the Potency entry was “inactive”. Further, the outcome in assay [7], in assay [8] and in assay [10] was inactive.

As to `Cc1ccc(S(=O)(=O)NC(=O)NC2CCCC2)cc1`, the Potency result in assay [1], in assay [2], in assay [3], in [4], in [5] and in [6] was “inactive” throughout. Further, in [9], the Potency entry is “inactive”. Besides, the compound was called inactive in assay [8] and in assay [10].

As for `CNc1ccccc1`, the Potency entry in assay [1], in assay [2], in [3], in assay [4], in assay [5] and in assay [6] was “inactive” throughout. Moreover, in [9], the Potency entry was “inactive”. For the same compound, the compound was called inactive in assay [7], in [8] and in [10].

For the compound `O=C(O)CCc1nc2ccccc2[nH]1`, the Potency result in assay [1], in assay [2], in assay [3], in assay [4], in assay [5] and in assay [6] was “inactive” each time. In addition, in assay [9], the Potency entry was “inactive”. Also, the compound was called inactive in assay [7], in assay [8] and in assay [10].

Consider `CC1=C(C)C(=O)C(C(CCCCCC(=O)O)c2ccccc2)=C(C)C1=O` (stereo not given), for which the Potency result in assay [1], in [2], in [3], in assay [4], in [5] and in assay [6] was “inactive” throughout. Besides, the Potency result in assay [9] was “inactive”. Besides, the outcome in assay [7], in assay [8] and in [10] was inactive.

Turning to `C[C@H]1C[C@H]2[C@@H]3CCC4=CC(=O)C=C[C@]4(C)[C@@]3(F)[C@@H](O)C[C@]2(C)[C@@]1(O)C(=O)COP(=O)(O)O`, the Potency entry in [1], in assay [2], in assay [3], in [4], in assay [5] and in [6] was “inactive” each time. In addition, in assay [9], the Potency result is “inactive”. Further, the outcome in assay [7], in [8] and in [10] was inactive.

In the case of `CC1(C)CC(=O)CC(C)(C)N1`, the Potency entry in [1], in assay [2], in [3], in assay [4], in assay [5] and in assay [6] was “inactive” throughout. The Potency result in assay [9] was “inactive”. The call in assay [7], in assay [8] and in assay [10] was inactive.

In the case of `CCCCCCCCCCCCCCCCCCCl`, the figures for the activation in assay [1] and in [2] were -2.7% [at 8.3 µM] and 2.16% [at 8.08 µM], respectively. Further, the figures for the activity change, negative = cytotoxicity in assay [3] and in assay [5] were -0.103% [at 8.08 µM] and -4.97% [at 8.08 µM], respectively. For the same compound, in assay [4], the activity, negative = cytotoxicity was -17.2% [at 8.08 µM]. Further, in [6], the ratio activity, negative = MMP loss was -5.25% [at 8.08 µM]. Besides, the fluorescence, relative to Rose Bengal in assay [7] was -0.0738% [at 3.72 µM]. The fluorescence, % of fluorescein control in [8] was 0.0105% [at 3.72 µM]. In assay [9], the fluorescence, % of triamterene was 0.0349% [at 3.72 µM]. Further, the fluorescence, % of fluorescent control in assay [10] was -0.145% [at 3.72 µM].

`Cc1cccc(C)c1NC(=O)CN1CCCC1`: the Potency result in assay [1], in assay [2], in [3], in assay [4], in assay [5] and in [6] was “inactive” each time. Further, the Potency entry in [9] was “inactive”. The outcome in assay [7], in assay [8] and in [10] was inactive.

Turning to `CC(=O)Nc1ccn(C2COC(COC(=O)c3ccccc3)O2)c(=O)n1` (stereo not given), in [1], the Potency is 3.76 µM (active). Besides, the Potency result in assay [2], in [3], in [4], in [5] and in assay [6] was “inactive” each time. Besides, the compound was classed as inactive in [7], in [8] and in assay [10].

Consider `N#CCCCC(C#N)CCC#N` (stereo not given), for which the Potency result in assay [1], in [2], in assay [3], in assay [4], in assay [5] and in [6] was “inactive” in each case. Besides, the Potency result in assay [9] is “inactive”. Besides, the compound was called inactive in [7], in assay [8] and in assay [10].

Consider `O=C(O)c1cc(C(=O)O)cc([N+](=O)[O-])c1`, for which the Potency result in assay [1], in assay [2], in assay [3], in assay [4], in [5] and in [6] was “inactive” each time. Besides, in assay [9], the Potency entry is “inactive”. For the same compound, the outcome in assay [8] and in assay [10] was inactive.

`CC(=O)S[C@H](C(=O)N[C@H]1Cc2ccccc2[C@H]2CCC[C@@H](C(=O)O)N2C1=O)C(C)C`: the Potency entry in [1], in assay [2], in assay [3], in assay [4], in [5] and in assay [6] was “inactive” each time. Besides, the Potency entry in [9] was “inactive”. For the same compound, the outcome in [7], in [8] and in [10] was inactive.

In the case of `CCCC1CCCC(=O)O1` (stereo not given), the Potency entry in assay [1], in [2], in assay [3], in [4], in assay [5] and in [6] was “inactive” throughout. Also, the Potency result in [9] was “inactive”. For the same compound, the call in [7], in assay [8] and in assay [10] was inactive.

On to `COc1ccc(C(=O)c2ccc(C)cc2)c(O)c1`, for which the Potency result in assay [1], in assay [2], in [3], in assay [4], in assay [5] and in [9] was “inactive” each time. In [6], the Potency was 61.8 µM (active). For the same compound, the call in assay [7], in assay [8] and in assay [10] was inactive.

As for `C[C@H](CN1CCCC1)C(=O)c1ccc(C(F)(F)F)cc1`, the Potency result in [1], in assay [2], in assay [3], in [4], in [5] and in [6] was “inactive” each time. Moreover, the Potency result in assay [9] was “inactive”. In addition, the compound was called inactive in [7], in assay [8] and in [10].

With `CC(C)CCCCCOC(=O)CS`, the Potency result in [1], in [2], in assay [3], in [4], in assay [5] and in assay [9] was “inactive” in each case. In addition, the compound was called inactive in assay [7], in assay [8] and in [10].

In the case of `CC(C)=CCC/C(C)=C/C=N/O`, the Potency result in [1], in assay [2], in assay [3], in [4], in assay [5] and in assay [6] was “inactive” throughout. The Potency entry in assay [9] is “inactive”. Moreover, the compound was classed as inactive in assay [7], in [8] and in assay [10].

Consider `O=C1C=CCCC1`, for which the Potency entry in assay [1], in assay [2], in assay [3], in assay [4], in assay [5] and in [6] was “inactive” in each case. Also, the Potency result in assay [9] is “inactive”. Also, the compound was called inactive in assay [7], in assay [8] and in [10].

For `NC(=O)c1ccccc1C(N)=O`, the Potency result in assay [1], in assay [2], in assay [3], in [4], in assay [5] and in assay [9] was “inactive” each time. In [6], the Potency is 61.4 µM (active). Besides, the compound was called inactive in assay [7], in assay [8] and in assay [10].

Regarding `CC(C)Cc1nccs1`, the Potency result in assay [1], in assay [2], in assay [3], in assay [4], in assay [5] and in assay [9] was “inactive” each time. For the same compound, the result in [7], in assay [8] and in [10] was inactive.
